Data reported in PubChem BioAssay AID1159580 (chemical genetic matrix, 2015).
Hit rate of the full screen: of about 5,500 compounds, about 2,000 (36%) were called active. Roughly 18% stayed inconclusive and do not appear here. Cut-off read from the data, not from the text of the source: active = normalized growth mostly below about 0.91 (no sharp cut-off); inconclusive = no clear call, values can overlap the other calls; inactive = mostly above about 0.92. The list shows a part of the results.

Test: chemical genetic growth profiling, strain panel (AID 1159580);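 note: tested at 20 µM; growth read once vehicle control cultures reached saturation at 30 °C; 1 = growth at the plate median or of vehicle wells; lower values mean less growth of the strain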
Conditions: S. cerevisiae deletion strains, growth OD
[1] = locus YAL021C, strain ccr4, stronger effect = lower value
[2] = locus YAL026C, strain drs2, stronger effect = lower value
[3] = locus YAL030W, strain snc1, stronger effect = lower value
[4] = locus YBL061C, strain skt5, stronger effect = lower value
[5] = locus YBR009C, strain hhf1, stronger effect = lower value
[6] = locus YBR023C, strain chs3, stronger effect = lower value
[7] = locus YBR171W, strain sec66, stronger effect = lower value
[8] = locus YBR231C, strain swc5, stronger effect = lower value
[9] = locus YBR279W, strain paf1, stronger effect = lower value
[10] = locus YCL011C, strain gbp2, stronger effect = lower value
[11] = locus YCL016C, strain dcc1, stronger effect = lower value
[12] = locus YCL061C, strain MRC1, stronger effect = lower value
[13] = locus YCL069W, strain vba3, stronger effect = lower value
[14] = locus YCR088W, strain abp1, stronger effect = lower value
[15] = locus YDL005C, strain med2, stronger effect = lower value
[16] = locus YDL040C, strain nat1, stronger effect = lower value
[17] = locus YDR001C, strain nth1, stronger effect = lower value
[18] = locus YDR069C, strain doa4, stronger effect = lower value
[19] = locus YDR137W, strain rgp1, stronger effect = lower value
[20] = locus YDR159W, strain sac3, stronger effect = lower value
[21] = locus YDR297W, strain sur2, stronger effect = lower value
[22] = locus YDR334W, strain swr1, stronger effect = lower value
[23] = locus YDR335W, strain msn5, stronger effect = lower value
[24] = locus YDR392W, strain spt3, stronger effect = lower value
[25] = locus YEL003W, strain gim4, stronger effect = lower value
[26] = locus YEL037C, strain rad23, stronger effect = lower value
[27] = locus YEL061C, strain CIN8 (second series), stronger effect = lower value
[28] = locus YER015W, strain faa2, stronger effect = lower value
[29] = locus YER016W, strain bim1, stronger effect = lower value
[30] = locus YER111C, strain swi4, stronger effect = lower value
[31] = locus YER155C, strain BEM2 (second series), stronger effect = lower value
[32] = locus YFR010W, strain ubp6, stronger effect = lower value
[33] = locus YGL167C, strain pmr1, stronger effect = lower value
[34] = locus YGL173C, strain kem1, stronger effect = lower value
[35] = locus YGL227W, strain vid30, stronger effect = lower value
[36] = locus YGL240W, strain doc1, stronger effect = lower value
[37] = locus YGL253W, strain hxk2, stronger effect = lower value
[38] = locus YHR013C, strain ard1, stronger effect = lower value
[39] = locus YHR027C, strain rpn1, stronger effect = lower value
[40] = locus YHR030C, strain SLT2, stronger effect = lower value
[41] = locus YHR079C, strain IRE1, stronger effect = lower value
[42] = locus YHR142W, strain chs7, stronger effect = lower value
[43] = locus YJL092W, strain hpr5, stronger effect = lower value
[44] = locus YJL095W, strain BCK1 (second series), stronger effect = lower value
[45] = locus YJL095W, strain BCK1, stronger effect = lower value
[46] = locus YJL115W, strain asf1, stronger effect = lower value
[47] = locus YJL129C, strain trk1, stronger effect = lower value
[48] = locus YJL154C, strain vps35, stronger effect = lower value
[49] = locus YJL164C, strain tpk1, stronger effect = lower value
[50] = locus YJL166W, strain qcr8, stronger effect = lower value
[51] = locus YJL187C, strain SWE1, stronger effect = lower value
[52] = locus YJR066W, strain TOR1, stronger effect = lower value
[53] = locus YKL160W, strain elf1, stronger effect = lower value
[54] = locus YKR026C, strain gcn3, stronger effect = lower value
[55] = locus YKR091W, strain srl3, stronger effect = lower value
[56] = locus YLL001W, strain dnm1, stronger effect = lower value
[57] = locus YLL026W, stronger effect = lower value
[58] = locus YLL041C, strain sdh2, stronger effect = lower value
[59] = locus YLR027C, strain aat2, stronger effect = lower value
[60] = locus YLR113W, strain HOG1, stronger effect = lower value
[61] = locus YLR221C, strain rsa3, stronger effect = lower value
[62] = locus YLR258W, strain gsy2, stronger effect = lower value
[63] = locus YLR262C, strain YPT6 (second series), stronger effect = lower value
[64] = locus YLR320W, strain mms22, stronger effect = lower value
[65] = locus YLR342W, strain FKS1, stronger effect = lower value
[66] = locus YLR357W, strain rsc2, stronger effect = lower value
[67] = locus YLR370C, strain arc18, stronger effect = lower value
[68] = locus YLR384C, strain iki3, stronger effect = lower value
[69] = locus YML120C, strain ndi1, stronger effect = lower value
[70] = locus YMR058W, strain fet3, stronger effect = lower value
[71] = locus YMR125W, strain sto1, stronger effect = lower value
[72] = locus YMR129W, stronger effect = lower value
[73] = locus YMR205C, strain PFK2, stronger effect = lower value
[74] = locus YMR231W, strain pep5, stronger effect = lower value
[75] = locus YNL071W, strain lat1, stronger effect = lower value
[76] = locus YNL183C, strain NPR1, stronger effect = lower value
[77] = locus YNL209W, strain ssb2, stronger effect = lower value
[78] = locus YNL248C, strain rpa49, stronger effect = lower value
[79] = locus YNL322C, strain KRE1 (second series), stronger effect = lower value
[80] = locus YNR049C, strain mso1, stronger effect = lower value
[81] = locus YOR001W, strain rrp6, stronger effect = lower value
[82] = locus YOR070C, strain gyp1, stronger effect = lower value
[83] = locus YOR080W, strain dia2, stronger effect = lower value
[84] = locus YOR083W, strain WHI5, stronger effect = lower value
[85] = locus YOR106W, strain vam3, stronger effect = lower value
[86] = locus YOR231W, strain MKK1, stronger effect = lower value
[87] = locus YOR265W, strain rbl2, stronger effect = lower value
[88] = locus YOR270C, strain vph1, stronger effect = lower value
[89] = locus YOR290C, strain snf2, stronger effect = lower value
[90] = locus YPL051W, strain arl3, stronger effect = lower value
[91] = locus YPL078C, strain atp4, stronger effect = lower value
[92] = locus YPL106C, strain sse1, stronger effect = lower value
[93] = locus YPL240C, strain hsp82, stronger effect = lower value
[94] = locus YPL256C, strain CLN2, stronger effect = lower value

Measured: normalized growth

CC(=O)NS(=O)(=O)c1ccc(NC(=O)c2ccccc2C(=O)O)cc1
inactive: [1] 1.01 | [2] 1.02 | [3] 1.02 | [4] 1.01 | [5] 1.03 | [6] 1.02 | [7] 1.04 | [8] 1.01 | [9] 1.02 | [10] 1.01 | [11] 1.02 | [12] 1.02 | [13] 1.02 | [14] 1.01 | [15] 1.02 | [16] 1.02 | [17] 1.01 | [18] 1.02 | [19] 1.04 | [20] 1.04 | locus YDR195W, strain ref2 1.01 | [21] 1.01 | [22] 1.01 | [23] 1.01 | [24] 1.01 | [25] 1.01 | [26] 1.01 | [27] 1.02 | [28] 1.02 | [29] 1.02 | [30] 1.02 | [31] 1.05 | [32] 1.02 | [33] 1.02 | [34] 1.02 | [35] 1.02 | [36] 1.01 | [37] 1.02 | [38] 1.02 | [39] 1.02 | [40] 0.958 | [41] 0.969 | [42] 1.04 | [43] 1.01 | [44] 1.02 | [45] 0.972 | [46] 1.02 | [47] 1.03 | [48] 1.02 | [49] 1.01 | [50] 1.02 | [51] 1.01 | [52] 0.949 | [53] 1.02 | [54] 1 | [55] 1.01 | [56] 1.01 | [57] 1.02 | [58] 1.02 | [59] 1.02 | [60] 0.976 | [61] 1.02 | [62] 1.01 | [63] 1.03 | [64] 1.03 | [65] 1.01 | [66] 1.05 | [67] 1.02 | [68] 1.03 | [69] 1.01 | [70] 1.04 | [71] 1.03 | [72] 1.03 | [73] 1.02 | [74] 1.02 | [75] 1.02 | [76] 0.91 | [77] 1.02 | [78] 1.02 | [79] 1.01 | [80] 1.01 | [81] 1.02 | [82] 1.01 | [83] 1.01 | [84] 1.01 | [85] 1.03 | [86] 0.953 | [87] 1.03 | [88] 1.05 | [89] 1.04 | [90] 1.03 | [91] 1.02 | [92] 0.991 | [93] 1.01 | [94] 0.975

CNS(=O)(=O)c1ccc(NC(=O)c2ccccc2C(=O)O)cc1
inactive: [1] 1 | [2] 1 | [3] 1 | [4] 0.993 | [5] 0.998 | [6] 1 | [7] 0.996 | [8] 0.991 | [9] 1 | [10] 0.993 | [11] 1 | [12] 1 | [13] 1 | [14] 0.999 | [15] 1 | [16] 1 | [17] 0.996 | [18] 0.995 | [19] 1.01 | [20] 0.982 | locus YDR195W, strain ref2 0.977 | [21] 0.995 | [22] 1 | [23] 1 | [24] 0.968 | [25] 0.994 | [26] 1.01 | [27] 0.999 | [28] 0.989 | [29] 1.01 | [30] 1 | [31] 1 | [32] 1.01 | [33] 0.993 | [34] 0.997 | [35] 0.998 | [36] 0.988 | [37] 0.998 | [38] 0.997 | [39] 0.992 | [40] 0.995 | [41] 0.992 | [42] 1.02 | [43] 0.995 | [44] 0.99 | [45] 0.981 | [46] 0.995 | [47] 1.02 | [48] 0.997 | [49] 1.01 | [50] 0.998 | [51] 0.99 | [52] 0.931 | [53] 1.01 | [54] 0.979 | [55] 0.994 | [56] 1.01 | [57] 0.995 | [58] 1 | [59] 1 | [60] 0.969 | [61] 1 | [62] 0.998 | [63] 0.992 | [64] 1 | [65] 0.994 | [66] 0.994 | [67] 0.995 | [68] 0.992 | [69] 0.992 | [70] 0.998 | [71] 0.994 | [72] 1.01 | [73] 0.967 | [74] 0.998 | [75] 1.01 | [76] 0.933 | [77] 0.997 | [78] 0.998 | [79] 0.998 | [80] 1 | [81] 1 | [82] 0.999 | [83] 0.994 | [84] 0.997 | [85] 1.01 | [86] 0.991 | [87] 1.01 | [88] 1.03 | [89] 0.995 | [90] 1.02 | [91] 1.02 | [92] 0.984 | [93] 0.992 | [94] 0.987
